The values that follow come from PubChem BioAssay AID1259421 (Broad Institute, 2018).

“And” between values parts separate entries of the source, which are not always exact repeats. Identical values can stand only once. The campaign covered roughly 6,400 compounds. About 610 (9.5%) were called active. No stated cut-off is given here; in the data, active means activity change below about -70%; inconclusive means no clear call, values can overlap the other calls; inactive means above that. The sample as a whole holds a higher share of actives than the screen did. More than one record can exist for a structure, and the calls need not agree. *1 amine or outer side, *2 acyl side, *3 side chain or, on linkers, in order; H or OH if unused. Where a SMILES comes first, the peptide text is derived from it. Bridges are numbered along the chain shown (N, C = ends). Roman numbers before positions name the chains, in order. [ ]: non-standard residue; d: D form. The star is where a group is joined. Actinocin(9to1) = Cc1c2oc3c(C)ccc(C(=O)[*:1])c3nc-2c(C(=O)[*:2])c(N)c1=O; NMeV = CN[CH](C(=O)O)C(C)C; Cbz = O=C(OCc1ccccc1)*; Sar = CNCC(=O)O

This assay can be described thus: Toxoplasma gondii ME49Luc growth in HeLa cells, luciferase, no IFN-y, primary screen (AID 1259421). The conditions noted are these: T. gondii ME49Luc in HeLa, 72 h, stronger effect = lower value, concentration not given here.
Take `CC1(C)C(=O)C=C[C@@]2(C)C1C=C[C@]1(C)C2CC[C@@]2(C)[C@H](c3ccoc3)OC(=O)[C@H]3O[C@]321` (stereo partly specified): the activity change, negative = inhibition was -89.3% (active).

Regarding `CC(=O)[C@@]1(O)CCC2C3C[C@H](C)C4=CC(=O)C=CC4(C)[C@@]3(F)[C@@H](O)C[C@@]21C` (stereo partly specified), the activity change, negative = inhibition was 10% (inactive) and 7.34% (inactive).

Regarding `COC(=O)Nc1nc2ccc(Sc3ccccc3)cc2[nH]1`, the activity change, negative = inhibition is -42.3% (inactive) and -3.74% (inactive) and -73.8% (active).

On to `O=C(NCCCl)N(CCCl)[NH2+][O-]`, for which the activity change, negative = inhibition is -12% (inactive).

Turning to `O=C(O)C1CC(O)CN1` (stereo unspecified), the activity change, negative = inhibition was -0.806% (inactive).

With `CCS(=O)(=O)Nc1ccc2[nH]c(O)c(C(=Nc3ccc(CN4CCCCC4)cc3)c3ccccc3)c2c1`, the activity change, negative = inhibition was -88% (active).

For `O=C(Nc1cccc(Cl)c1)Nc1ncc(CCNc2ncnc3ccsc23)s1`, the activity change, negative = inhibition was -92.1% (active).

For the compound `OCCN1CCN(CCCN2c3ccccc3Sc3ccc(Cl)cc32)CC1`, the activity change, negative = inhibition was -81% (active).

In the case of `C#CC1(OCC(O)CN2CCN(c3cccc(C(F)(F)F)c3)CC2)CCCCC1` (stereo unspecified), the activity change, negative = inhibition is -34.5% (inactive).

Consider `CCCCCCCCNC[C@@H](O)[C@H](O)[C@@H](O)[C@@H](O)CO`, for which the activity change, negative = inhibition was 17.8% (inactive).

As to `O=c1[nH]c2cc([N+](=O)[O-])c([N+](=O)[O-])cc2[nH]c1=O`, the activity change, negative = inhibition was 17.4% (inactive) and 5.82% (inactive) and 4.72% (inactive).

For `CCC(C)(C)C(=O)O`, the activity change, negative = inhibition is 9.3% (inactive).

Consider `COc1ccc(CCN(C)CCc2ccc(OC)c(OC)c2)cc1OC`, for which the activity change, negative = inhibition is 7.34% (inactive) and -3.3% (inactive).

In the case of `COc1cc(N)c(Cl)cc1C(=O)N[C@@H]1CCNCC1OC` (stereo partly specified), the activity change, negative = inhibition is 8% (inactive).

With `CN(C)C/C=C/C(=O)Nc1cc2c(Nc3ccc(F)c(Cl)c3)ncnc2cc1O[C@H]1CCOC1`, the activity change, negative = inhibition was -87.8% (active).

Turning to `C=CC(=O)Nc1cccc(Oc2nc(Nc3ccc(N4CCN(C)CC4)cc3)ncc2Cl)c1`, the activity change, negative = inhibition was -59.1% (inactive).

Take `CCNC(=O)[C@@H]1CCCN1C(=O)[C@H](CCCN=C(N)N)NC(=O)[C@H](CC(C)C)NC(=O)[C@@H](COC(C)(C)C)NC(=O)[C@H](Cc1ccc(O)cc1)NC(=O)[C@H](CO)NC(=O)[C@H](Cc1c[nH]c2ccccc12)NC(=O)[C@H](Cc1cnc[nH]1)NC(=O)C1CCC(=O)N1` (stereo partly specified): the activity change, negative = inhibition is 9.62% (inactive).

For `CC/C=C\C/C=C\C/C=C\C/C=C\C/C=C\C/C=C\CCC(=O)OCC`, the activity change, negative = inhibition is 4.98% (inactive).

For the compound `CC(C)C[C@@H](C=O)NC(=O)[C@H](CC(C)C)NC(=O)[C@H](CC(C)C)NC(=O)OCc1ccccc1` (Cbz-Leu-Leu-Leu-aldehyde), the activity change, negative = inhibition was -62.8% (inactive) and -91.5% (active).

For `O=c1[nH]cnc2nc[nH]c12`, the activity change, negative = inhibition is 7.14% (inactive).

Turning to `Fc1ccc(-c2nc3n(c2-c2ccncc2)CCS3)cc1`, the activity change, negative = inhibition was -79.8% (active).

Consider `CCCCCCCCCc1ccc(OCCOCCOCCOCCOCCOCCOCCOCCOCCO)cc1`, for which the activity change, negative = inhibition is -73.3% (active).

Turning to `CC(=O)OCC(=O)[C@@]12OC3(CCCC3)O[C@@H]1CC1C3CCC4=CC(=O)C=C[C@]4(C)[C@@]3(F)[C@@H](O)C[C@@]12C` (stereo partly specified), the activity change, negative = inhibition was -7.19% (inactive) and -8.15% (inactive).

As for `CCOC(=O)[C@@H](N)CCC(=O)N[C@@H](CSCc1ccccc1)C(=O)N[C@@H](C(=O)OCC)c1ccccc1`, the activity change, negative = inhibition is -2.09% (inactive).

In the case of `O=C(O)CO.[NH2-].[NH2-].[Pt+2]`, the activity change, negative = inhibition is -0.913% (inactive).

As for `C[C@@H]1O[C@@H](OC[C@H]2OC(Oc3c(-c4ccc(O)c(O)c4)oc4cc(O)cc(O)c4c3=O)[C@H](O)[C@@H](O)[C@@H]2O)[C@H](O)[C@H](O)[C@H]1O` (stereo partly specified), the activity change, negative = inhibition is 0.376% (inactive).

With `CC1CCCC(C)N1NC(=O)c1ccc(Cl)c(S(N)(=O)=O)c1` (stereo unspecified), the activity change, negative = inhibition is 15.9% (inactive).

On to `O=C(O)c1ccc2nc(-c3cc(Cl)cc(Cl)c3)oc2c1`, for which the activity change, negative = inhibition is 84.3% (inactive).

For `O=C(Nc1ccccc1)Nc1ccc(-c2ccc(C(=O)[C@@H]3CCC[C@@H]3C(=O)O)cc2)cc1`, the activity change, negative = inhibition was 16.1% (inactive).

As for `Cc1cc(O)cc2c1O[C@](C)(CCC[C@H](C)CCC[C@H](C)CCCC(C)C)CC2`, the activity change, negative = inhibition was -4.66% (inactive).

As to `CCCCCOC(=O)Nc1nc(=O)n([C@@H]2O[C@H](C)[C@@H](O)[C@H]2O)cc1F`, the activity change, negative = inhibition is -63.1% (inactive) and -62.7% (inactive).

As for `C[C@H]1[C@H](C)CC[C@]2(C(=O)O)CC[C@]3(C)C(=CCC4[C@@]5(C)C[C@@H](O)[C@H](O)[C@@](C)(CO)C5CC[C@]43C)[C@H]12` (stereo partly specified), the activity change, negative = inhibition is 14.3% (inactive).

On to `C=C[C@@](C)(O)CCC1C(=C)CCC2[C@@](C)(CO)CCC[C@]12C` (stereo partly specified), for which the activity change, negative = inhibition was 13.4% (inactive).

As to `C[C@H](CCC(=O)O)[C@@H]1CC[C@H]2[C@@H]3CC[C@@H]4C[C@H](O)CC[C@]4(C)[C@H]3CC[C@@]21C`, the activity change, negative = inhibition was 11.8% (inactive).

Regarding `CCCC1OC2CC3C4CCC5=CC(=O)C=CC5(C)C4C(O)CC3(C)C2(C(=O)CO)O1` (stereo unspecified), the activity change, negative = inhibition is -4.58% (inactive).

`NCCCCN(Cc1nc2ccccc2[nH]1)[C@H]1CCCc2cccnc21`: the activity change, negative = inhibition was 25.8% (inactive).

`CCCCCCCCN1C(=O)C(C(C)=O)=C(C)C1(C)O` (stereo unspecified): the activity change, negative = inhibition was 12.4% (inactive).

For the compound `COc1ccc2oc(-c3ccccc3OC)cc(=O)c2c1`, the activity change, negative = inhibition is 44.1% (inactive).

Take `CC(C)CC1C(=O)N2CCCC2C2(O)OC(NC(=O)C3C=C4c5cccc6[nH]c(Br)c(c56)CC4N(C)C3)(C(C)C)C(=O)N12` (stereo unspecified): the activity change, negative = inhibition is 18.4% (inactive).

Take `C=CC(=O)Nc1cccc(Nc2nc(Nc3ccc(OCCOC)cc3)ncc2F)c1`: the activity change, negative = inhibition was -10% (inactive).

In the case of `O=c1[nH]c(=O)c2cn[nH]c2[nH]1`, the activity change, negative = inhibition was -8.15% (inactive).

`Cc1[nH]cnc1CN1CCc2c(c3ccccc3n2C)C1=O`: the activity change, negative = inhibition was 17% (inactive).

Take `CC1CCCC(C)N1` (stereo unspecified): the activity change, negative = inhibition was 19.7% (inactive).

Turning to `Cn1c(=O)n(-c2ccc(C(C)(C)C#N)cc2)c2c3cc(-c4cnc5ccccc5c4)ccc3ncc21`, the activity change, negative = inhibition is 13.4% (inactive).

`Cc1c2oc3c(C)ccc(C(=O)OC(C)C4NC(=O)C(C(C)C)N(C)C(=O)CN(C)C(=O)C5CCCN5C(=O)C(C(C)C)NC4=O)c3nc-2c(C(=O)OC(C)C2NC(=O)C(C(C)C)N(C)C(=O)CN(C)C(=O)C3CCCN3C(=O)C(C(C)C)NC2=O)c(N)c1=O` (stereo unspecified) (I: cyclo([Sar][NMeV]TVP) / II: cyclo([Sar][NMeV]TVP); linker I:3-II:3 via Actinocin(9to1); configuration not given here): the activity change, negative = inhibition is -87.1% (active).

`Cc1c2oc3c(C)ccc(C(=O)N[C@@H]4C(=O)N[C@H](C(C)C)C(=O)N5CCC[C@H]5C(=O)N(C)CC(=O)N(C)[C@@H](C(C)C)C(=O)O[C@@H]4C)c3nc-2c(C(=O)N[C@@H]2C(=O)N[C@H](C(C)C)C(=O)N3CCC[C@H]3C(=O)N(C)CC(=O)N(C)[C@@H](C(C)C)C(=O)O[C@@H]2C)c(N)c1=O` (I: T[dV]P[Sar][NMeV] / II: T[dV]P[Sar][NMeV]; ester I:1-I:C, II:1-II:C; linker I:N-II:N via Actinocin(9to1)): the activity change, negative = inhibition is -88.5% (active).
